# Source: PubChem BioAssay AID929 (National Center for Advancing Translational Sciences (NCATS), 2007)
# This is one part of the list. Inconclusive results are not listed. Unmarked numbers belong to inactive results. The call rests on the fitted dose curve; in most records, active means well fitted inhibition curve with a large enough effect in the main read-out, with a control signal flat; inconclusive means small, poorly fitted or top-dose-only effect, or a change in a side signal; inactive means no such curve, though single readings can be large or run the other way.
# Target: Caspase-1 (Homo sapiens) (UniProt P29466)
# Experiment: Concentration-Response Counterscreen for Redox Active Inhibitors of Caspase-1: Cysteine
# Details: recombinant caspase-1, fluorogenic substrate, cysteine buffer; series mostly up to 57.5 µM; activity change, negative = inhibition: at the top concentration
# From the text: NIH Molecular Libraries Screening Centers Network [MLSCN]
# NIH Chemical Genomics Center [NCGC]
# PI Name: Dr. James Wells,
# Dr. Enrique Perez-Paya, Dr.Janice Williams, Dr. Dennis Wolan, a person
# The caspases (Cysteine Aspartyl Protease) comprise a related family of 14 dimeric proteases that are critical mediators of apoptosis (programmed cell death) and inflammation. The caspases represent an important class of drug targets for stroke, ischemia, cancer and inflammatory diseases. […] One goal of this project was to identify compounds that act as allosteric inhibitors via stabilizing the procaspase form of the enzyme. […]
# The biochemical assay was configured using purified caspase 1 at a high enzyme concentration to promote formation of the homodimers and thus facilitate the identification of allosteric inhibitors. […] After initiation of the assay with substrate the plates were rapidly read using an automated robotic system (Kalypsys, Inc.) to maintain consistent timing. […] Product formation was also measured after 1 hour. […]
# Caspase 1 was prepared in buffer (50 mM HEPES pH 7.5, 50 mM KCl, 200 mM NaCl, 10 mM Cys (Aldrich cat# 861677), 0.1% CHAPS) at a concentration of 66.6 nM and 3 uL was dispensed to all wells using black solid Kalypsys 1536-well plates. […] The plates were then exposed using 405 nm excitation/520 nm emission filters for 4 sec and read at 20 sec intervals for 3 min. […]
# Caspase-1 (Homo sapiens), sequence (P29466 120-297 limits assumed): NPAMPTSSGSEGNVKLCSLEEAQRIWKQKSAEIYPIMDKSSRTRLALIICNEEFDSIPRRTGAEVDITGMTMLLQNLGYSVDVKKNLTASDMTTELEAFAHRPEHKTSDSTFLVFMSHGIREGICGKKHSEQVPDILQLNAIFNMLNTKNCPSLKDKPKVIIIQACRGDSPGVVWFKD
# Caspase-1 (Homo sapiens), sequence (P29466 317-404 limits assumed): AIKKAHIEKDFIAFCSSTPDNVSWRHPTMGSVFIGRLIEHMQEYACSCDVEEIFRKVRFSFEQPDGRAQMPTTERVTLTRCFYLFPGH
row,SMILES,"activity change, negative = inhibition"
1,Cc1nc2c(C(=O)NCc3ccc4c(c3)OCO4)c[nH]n2c(=O)c1Cc1ccccc1F,-7.6%
